Among the test systems are K-562 leukemia; MALME-3M melanoma; MDA-MB-231 breast; RXF 393 renal; SF-268 CNS; SF-295 CNS; SF-539 CNS; UACC-257 melanoma; M14 melanoma; HCT-15 colon; HT29 colon; SNB-19 CNS; U251 CNS; PC-3 prostate; UACC-62 melanoma; LOX IMVI melanoma; SK-MEL-28 melanoma; SK-MEL-2 melanoma; SK-MEL-5 melanoma; SNB-75 CNS.
Holding throughout (assay): NCI-60 one-dose screen, 48 h (100 = growth as untreated, 0 = no growth, -100 = all killed)
Common to all, as to conditions: 10 µM unless noted

About 83,000 compounds went through this panel and 20% of them were active in at least one assay; those are over-represented in the sample as a whole.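 Single-concentration screen, 48 h exposure, 96-well plates. Endpoint: percent growth. Below 10 = active.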 Unmarked numbers belong to inactive results. Activity calls are given as the source filed them.

In PubChem BioAssay (NCI) one finds growth data, which are given here for ten compounds.

Consider `Cc1sc2c(c1C)c(=O)nc1c(-c3nc(-c4ccc(F)cc4)no3)n[nH]n12`, for which the growth in the experiment on K-562 leukemia is 103%; in the experiment on MALME-3M melanoma it was 96.6%; in the experiment with MDA-MB-231 breast, 95.5%; with RXF 393 renal, 120%; in the experiment with SF-268 CNS it was 103%; in the experiment with SF-295 CNS, 98.4%. Moreover, the growth with SF-539 CNS was 93.7%; in the experiment with UACC-257 melanoma, 105%; with M14 melanoma it was 107%; in the experiment on HCT-15 colon, 92.5%; in the experiment on HT29 colon, 110%; in the experiment with SNB-19 CNS, 101%. For the same compound, the growth with U251 CNS was 102%; in the experiment with PC-3 prostate, 89.6%; in the experiment with UACC-62 melanoma, 97.8%; in the experiment with LOX IMVI melanoma, 93.7%; in the experiment with SK-MEL-28 melanoma it was 115%; in the experiment on SK-MEL-2 melanoma, 113%.
On to `CNC(=O)c1cc(-c2ccc(NC(=O)Nc3ccc(N4CCOCC4)c(C(F)(F)F)c3)cc2)nc2cccnc12`, for which the growth is 34.3% in the experiment with K-562 leukemia; 60.7% with MALME-3M melanoma; 63.9% in the experiment on MDA-MB-231 breast; -15.9% (active) in the experiment with RXF 393 renal; 80.2% in the experiment with SF-268 CNS; 9.49% (active) in the experiment on SF-295 CNS. In addition, the growth is 30.1% in the experiment with SF-539 CNS; 89.2% in the experiment with UACC-257 melanoma; 77.2% in the experiment on M14 melanoma; 33.5% with HCT-15 colon; 54.9% in the experiment on HT29 colon; 58.8% with SNB-19 CNS. Also, the growth is 43.7% in the experiment on U251 CNS; 52.1% in the experiment on PC-3 prostate; 67.2% in the experiment on SK-MEL-5 melanoma; 64.3% in the experiment on UACC-62 melanoma; 31.1% in the experiment on LOX IMVI melanoma; 64.5% with SK-MEL-28 melanoma. Moreover, the growth in the experiment with SK-MEL-2 melanoma is 67.8%.
For `COc1ccc(N/N=C/c2c(-c3ccc(S(C)(=O)=O)cc3)nc3ccccn23)cc1`, the growth in the experiment on K-562 leukemia was 8.66% (active); with MALME-3M melanoma it was 75.1%; in the experiment on MDA-MB-231 breast it was 38.7%; in the experiment on RXF 393 renal, 79.3%; in the experiment on SF-268 CNS, 55.7%; in the experiment on SF-295 CNS, 6.91% (active). The growth was 55.4% in the experiment on SF-539 CNS; 70.6% in the experiment on UACC-257 melanoma; 18.4% in the experiment with M14 melanoma; 19.3% in the experiment on HCT-15 colon; 64.4% in the experiment on HT29 colon; 78.6% in the experiment on SNB-19 CNS. The growth was 29.1% in the experiment with PC-3 prostate; 59.5% with SK-MEL-5 melanoma; 10.8% with UACC-62 melanoma; 16.6% in the experiment on LOX IMVI melanoma; 53.8% in the experiment with SK-MEL-2 melanoma.
With `Oc1c(Cl)cc(Cl)c2ccc(CN3CCCCC3)nc12`, the growth was 21.9% in the experiment on K-562 leukemia; 31.4% with MALME-3M melanoma; 40.4% in the experiment on MDA-MB-231 breast; 78.2% in the experiment on RXF 393 renal; 41.9% in the experiment on SF-268 CNS; 26.5% in the experiment with SF-295 CNS. The growth was 29.1% with SF-539 CNS; 43.1% with UACC-257 melanoma; 8.72% (active) in the experiment with M14 melanoma; 26.7% with HCT-15 colon; 48.3% in the experiment on HT29 colon; 44.1% in the experiment on SNB-19 CNS. Besides, the growth with U251 CNS is 30.6%; with PC-3 prostate, 56.8%; in the experiment on SK-MEL-5 melanoma it was 33.1%; with UACC-62 melanoma it was 4.28% (active); with SK-MEL-28 melanoma, 28.7%; with SK-MEL-2 melanoma it was 84.1%.
With `COc1cccc(-c2nn(-c3ccccc3)cc2-c2ccnc(N3CCN(C(=O)c4ccccc4)CC3)c2)c1`, the growth in the experiment with K-562 leukemia is 31.4%; in the experiment on MALME-3M melanoma, 89.7%; in the experiment on MDA-MB-231 breast, 64%; in the experiment on RXF 393 renal, 95.7%; in the experiment on SF-268 CNS it was 94.2%; with SF-295 CNS, 89.1%. Also, the growth in the experiment on SF-539 CNS was 87.1%; in the experiment on UACC-257 melanoma, 101%; in the experiment on M14 melanoma, 81.2%; in the experiment on HCT-15 colon, 39.8%; in the experiment on HT29 colon, 87.2%; in the experiment on SNB-19 CNS, 85.5%. The growth in the experiment on U251 CNS was 78.4%; in the experiment with PC-3 prostate, 46.6%; in the experiment on UACC-62 melanoma, 62.4%; in the experiment with LOX IMVI melanoma it was 87.5%; with SK-MEL-28 melanoma, 84.2%; in the experiment with SK-MEL-2 melanoma, 89%.
For the compound `CN1CCc2c(sc3ncnc(N/N=C/c4ccc(Cl)c(Cl)c4)c23)C1`, the growth is 27.4% in the experiment on K-562 leukemia; 38.6% in the experiment with MALME-3M melanoma; 13.7% in the experiment with MDA-MB-231 breast; 42.1% in the experiment with RXF 393 renal; 61.1% in the experiment with SF-268 CNS; 34.7% in the experiment with SF-295 CNS. Besides, the growth in the experiment on SF-539 CNS was -61.6% (active); with UACC-257 melanoma, 92.4%; with M14 melanoma it was -11.8% (active); with HCT-15 colon, 3.04% (active); in the experiment with HT29 colon it was -46.6% (active); in the experiment on SNB-19 CNS it was 42%. For the same compound, the growth with U251 CNS is -43.6% (active); in the experiment on PC-3 prostate it was 53.6%; in the experiment with SK-MEL-5 melanoma, 86.6%; in the experiment on UACC-62 melanoma, -26.8% (active); in the experiment with SK-MEL-28 melanoma, 21.4%; in the experiment with SK-MEL-2 melanoma it was 117%.
On to `O=C(CSc1nccc(=O)[nH]1)Nc1ccc(-c2nc3ccccc3[nH]2)cc1`, for which the growth is 105% in the experiment with K-562 leukemia; 101% in the experiment with MALME-3M melanoma; 102% with MDA-MB-231 breast; 128% in the experiment with RXF 393 renal; 115% in the experiment on SF-268 CNS; 115% with SF-295 CNS. The growth is 98.9% in the experiment with SF-539 CNS; 108% in the experiment with UACC-257 melanoma; 110% in the experiment on M14 melanoma; 108% in the experiment with HCT-15 colon; 109% in the experiment on HT29 colon; 103% in the experiment with SNB-19 CNS. The growth is 106% with U251 CNS; 92.6% in the experiment with PC-3 prostate; 99.7% in the experiment on SK-MEL-5 melanoma; 99.7% with UACC-62 melanoma; 96.9% in the experiment with LOX IMVI melanoma; 98.9% in the experiment on SK-MEL-28 melanoma. The growth in the experiment with SK-MEL-2 melanoma is 107%.
For the compound `O=C1Nc2cc(Cl)ccc2/C1=C\c1ccc(OCc2ccc([N+](=O)[O-])cc2)cc1`, the growth was 83.1% with K-562 leukemia; 75.1% with MALME-3M melanoma; 66.2% in the experiment with MDA-MB-231 breast; 64.3% in the experiment on RXF 393 renal; 86.4% with SF-268 CNS; 68.2% in the experiment with SF-295 CNS. Besides, the growth with SF-539 CNS is 80.7%; in the experiment with UACC-257 melanoma, 89.5%; with M14 melanoma, 83.3%; with HCT-15 colon, 77.8%; in the experiment on HT29 colon, 76.8%; in the experiment on SNB-19 CNS it was 91%. Besides, the growth in the experiment on U251 CNS is 81.6%; in the experiment on PC-3 prostate it was 59.4%; in the experiment on UACC-62 melanoma, 67.8%; in the experiment with LOX IMVI melanoma, 65.8%; with SK-MEL-28 melanoma, 84.7%; with SK-MEL-2 melanoma it was 101%.
In the case of `OC1CCN(CCCOc2c3ccc(Cl)cc3nc3c2oc2ccccc23)CC1`, the growth was -7.34% (active) in the experiment with K-562 leukemia; -81.2% (active) in the experiment on MALME-3M melanoma; -14.7% (active) with MDA-MB-231 breast; -74.3% (active) in the experiment on RXF 393 renal; 4.41% (active) in the experiment with SF-268 CNS; -23.2% (active) in the experiment with SF-295 CNS. The growth was -76.1% (active) in the experiment with SF-539 CNS; -69.2% (active) with UACC-257 melanoma; -31.7% (active) with HCT-15 colon; -44.3% (active) in the experiment with HT29 colon; -19.1% (active) in the experiment with SNB-75 CNS; 6.3% (active) in the experiment on SNB-19 CNS. Also, the growth with U251 CNS was -43.3% (active); with PC-3 prostate it was -4.93% (active); in the experiment with SK-MEL-5 melanoma it was -97.8% (active); with UACC-62 melanoma it was -69.7% (active); with LOX IMVI melanoma, -85.8% (active); in the experiment with SK-MEL-28 melanoma, -78.6% (active). For the same compound, the growth in the experiment on SK-MEL-2 melanoma was -86.3% (active).
For `COC1CCN(Cc2ccc3c(NNC(=O)c4cnccn4)nc4cc(F)ccc4n23)C1` (stereo not drawn), the growth with K-562 leukemia was 12%; in the experiment with MALME-3M melanoma, 48.6%; in the experiment on MDA-MB-231 breast it was 19.8%; in the experiment on RXF 393 renal it was 37.9%; with SF-268 CNS it was 35.8%; with SF-295 CNS, 21.4%. The growth with SF-539 CNS is 4.26% (active); with UACC-257 melanoma, -3.02% (active); with HCT-15 colon, 28.7%; with HT29 colon, 19.3%; in the experiment on SNB-75 CNS, 65.8%; in the experiment on SNB-19 CNS, 36.1%. Moreover, the growth in the experiment with U251 CNS was 12.8%; in the experiment with PC-3 prostate, 40.9%; in the experiment on SK-MEL-5 melanoma it was 15.9%; in the experiment on UACC-62 melanoma, 20.7%; with LOX IMVI melanoma it was 5.96% (active); in the experiment with SK-MEL-28 melanoma it was 29.2%. Besides, the growth with SK-MEL-2 melanoma was 74.7%.
